Values joined by “and” are separate entries in the source; they are usually repeats but may differ in a detail not shown here. Equal values may be shown once. About 2,000 (36%) of roughly 5,500 compounds were called active. Not shown: some 18% with an inconclusive outcome. Rule as the data show it: active = normalized growth mostly below about 0.91 (no sharp cut-off); inconclusive = no clear call, values can overlap the other calls; inactive = mostly above about 0.92. This is one part of the list.
Assay: chemical genetic growth profiling, strain panel (AID 1159580);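 also: tested at 20 µM; growth read once vehicle control cultures reached saturation at 30 °C; 1 = growth at the plate median or of vehicle wells; lower values mean less growth of the strain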
Details: S. cerevisiae deletion strains, growth OD

Measured: normalized growth

CN1C(=O)CCS(=O)(=O)C1c1ccc(Cl)cc1 (stereo unspecified)
inactive: locus YAL013W, strain DEP1, active compounds read low 1.01 | locus YAL021C, strain ccr4, active compounds read low 0.981 | locus YAL026C, strain drs2, active compounds read low 0.982 | locus YAL030W, strain snc1, active compounds read low 0.992 | locus YAL040C, strain CLN3, active compounds read low 1.03 | locus YBL061C, strain skt5, active compounds read low 1 | locus YBR009C, strain hhf1, active compounds read low 0.953 | locus YBR021W, strain FUR4, active compounds read low 1.02 | locus YBR023C, strain chs3, active compounds read low 0.995 | locus YBR171W, strain sec66, active compounds read low 0.988 | locus YBR229C, strain ROT2, active compounds read low 1.01 | locus YBR231C, strain swc5, active compounds read low 0.965 | locus YBR279W, strain paf1, active compounds read low 0.99 | locus YCL011C, strain gbp2, active compounds read low 1.01 | locus YCL016C, strain dcc1, active compounds read low 1.01 | locus YCL029C, strain bik1, active compounds read low 1.02 | locus YCL061C, strain MRC1 (second series), active compounds read low 0.999 | locus YCL061C, strain MRC1, active compounds read low 0.99 | locus YCL069W, strain vba3, active compounds read low 0.949 | locus YCR088W, strain abp1, active compounds read low 0.982 | locus YDL005C, strain med2, active compounds read low 0.991 | locus YDL035C, strain GPR1, active compounds read low 1.02 | locus YDL040C, strain nat1, active compounds read low 0.973 | locus YDL074C, strain BRE1, active compounds read low 1.04 | locus YDL101C, strain DUN1, active compounds read low 1.02 | locus YDL134C, strain PPH21, active compounds read low 1.01 | locus YDL185W, strain tfp1, active compounds read low 1.03 | locus YDL192W, strain arf1, active compounds read low 1.01 | locus YDR001C, strain nth1, active compounds read low 0.976 | locus YDR069C, strain doa4, active compounds read low 0.971 | locus YDR101C, strain arx1, active compounds read low 1.01 | locus YDR137W, strain rgp1, active compounds read low 0.993 | locus YDR150W, strain NUM1, active compounds read low 1.01 and 1 | locus YDR159W, strain sac3, active compounds read low 0.883 | locus YDR162C, strain NBP2, active compounds read low 1.02 | locus YDR195W, strain ref2 0.956 | locus YDR297W, strain sur2, active compounds read low 0.983 | locus YDR318W, strain mcm21, active compounds read low 1.01 | locus YDR334W, strain swr1, active compounds read low 0.951 | locus YDR335W, strain msn5, active compounds read low 0.972 | locus YDR363W, strain ESC2, active compounds read low 1.03 | locus YDR388W, active compounds read low 1.01 | locus YDR392W, strain spt3, active compounds read low 0.939 | locus YDR502C, strain sam2, active compounds read low 1.01 | locus YEL003W, strain gim4, active compounds read low 0.982 | locus YEL037C, strain rad23, active compounds read low 0.982 | locus YEL061C, strain CIN8 (second series), active compounds read low 0.995 | locus YEL061C, strain CIN8, active compounds read low 1.01 | locus YER002W, strain NOP16, active compounds read low 1.01 | locus YER015W, strain faa2, active compounds read low 0.985 | locus YER016W, strain bim1, active compounds read low 1.03 | locus YER110C, active compounds read low 1.01 | locus YER111C, strain swi4, active compounds read low 0.996 | locus YER155C, strain BEM2 (second series), active compounds read low 1 | locus YER155C, strain BEM2, active compounds read low 1.01 | locus YER167W, strain BCK2, active compounds read low 1.01 | locus YFR010W, strain ubp6, active compounds read low 0.954 | locus YGL078C, strain dbp3, active compounds read low 0.998 | locus YGL086W, strain mad1, active compounds read low 1.01 | locus YGL167C, strain pmr1, active compounds read low 0.963 | locus YGL173C, strain kem1, active compounds read low 0.953 | locus YGL227W, strain vid30, active compounds read low 0.98 | locus YGL240W, strain doc1, active compounds read low 0.963 | locus YGL248W, strain PDE1, active compounds read low 1.01 | locus YGL253W, strain hxk2, active compounds read low 0.995 | locus YGR078C, strain PAC10, active compounds read low 1.02 | locus YGR135W, strain pre9, active compounds read low 1.01 | locus YGR229C, strain SMI1, active compounds read low 1.03 | locus YGR252W, strain gcn5, active compounds read low 1.01 | locus YHR013C, strain ard1, active compounds read low 0.982 | locus YHR027C, strain rpn1, active compounds read low 0.98 | locus YHR030C, strain SLT2, active compounds read low 1.01 and 0.973 | locus YHR079C, strain IRE1 (second series), active compounds read low 1.02 | locus YHR079C, strain IRE1, active compounds read low 0.97 | locus YHR094C, strain hxt1, active compounds read low 1.01 | locus YHR129C, strain ARP1, active compounds read low 1.01 | locus YHR142W, strain chs7, active compounds read low 0.975 | locus YHR200W, strain rpn10, active compounds read low 1.01 | locus YIL066C, strain RNR3, active compounds read low 1.02 | locus YIL073C, strain SPO22, active compounds read low 1.05 | locus YIL125W, strain kgd1, active compounds read low 1.01 | locus YIR030C, strain dcg1, active compounds read low 1.01 | locus YJL092W, strain hpr5, active compounds read low 0.997 | locus YJL095W, strain BCK1 (second series), active compounds read low 0.977 | locus YJL095W, strain BCK1, active compounds read low 1.04 and 0.994 | locus YJL115W, strain asf1, active compounds read low 0.967 | locus YJL129C, strain trk1, active compounds read low 0.994 | locus YJL134W, strain LCB3, active compounds read low 1.01 | locus YJL154C, strain vps35, active compounds read low 0.989 | locus YJL164C, strain tpk1, active compounds read low 0.997 | locus YJL166W, strain qcr8, active compounds read low 0.943 | locus YJL168C, strain set2, active compounds read low 1.01 | locus YJL187C, strain SWE1 (second series), active compounds read low 1.03 | locus YJL187C, strain SWE1, active compounds read low 0.994 | locus YJR043C, strain POL32, active compounds read low 1.02 | locus YJR066W, strain TOR1, active compounds read low 0.885
